# Results: PubChem BioAssay (EPA / NIEHS)
# The source made the active and inactive calls. The calls were made as follows: active = hit-call score of the fitted dose curve at least 0.9, where 1 is the maximum; inactive = score below 0.9.
# Test: CCTE_Mundy_HCI_Cortical_Synap_Neur_Matur_NeuriteSpotCountPerNeuriteLength: CCTE's Synaptogenesis and Neurite Maturation Assay in rat cortical cells for Neurite Spot Count per Neurite Length, Mundy Lab (AID 2284210)
# Experimental: CCTE_Mundy_HCI_Cortical_Synap&Neurite_Matur is a multiplexed, cell-based-readout assay that uses rat primary cortical cells with measurements taken at 288.33 hours after chemical dosing in a microplate: 96-well plate.CCTE_Mundy_HCI_Cortical_Synap_Neur_Matur_NeuriteSpotCountPerNeuriteLength is one of eight components of the CCTE_Mundy_HCI_Cortical_Synap&Neurite_Matur assay. It measures synaptogenesis and neurite maturation related to number of neurite-associated synapses (synaptophysin puncta) per unit length of neurite using High Content Imaging of fluorescently labelled markers.[…] Using a type of morphology reporter, loss -of-signal activity can be used to understand developmental effects.
# Cells are plated onto 96 well plates and allowed 2 hr for attachment to the substrate. At days in vitro (DIV) 5, Cytosine Arabinoside (AraC) is added to arrest glial cell growth. Chemicals are dosed and a media change is performed at DIV 7 of differentiation and is continued through DIV 12 when the experiment is terminated. Cells are fixed with […] and Hoechst Dye. Cells are stained using Millipore Mouse anti-MAP2MAB3418 (1:800) and Millipore Rabbit anti-Synaptophysinsc-1750 (1:250) primary antibodies and Alexa Fluor-488 goat anti-mouse and AlexaFluor-546 goat anti-rabbit secondary antibodies to label neuronal cell nuclei, synapses and neurites. A Cellomics ArrayScan VTi HCS Reader is used for automated image acquisition and analysis of neurite outgrowth.
Structure (SMILES),outcome,AC50
CN/C(=N\[N+](=O)[O-])NCc1cnc(Cl)s1,inactive,
COP(=O)(OC)O/C(C)=C/C(=O)N(C)C,inactive,
CCOP(=O)(OCC)Oc1nc(Cl)c(Cl)cc1Cl,inactive,
COC(=O)N(C(=O)N1CO[C@@]2(C(=O)OC)Cc3cc(Cl)ccc3C2=N1)c1ccc(OC(F)(F)F)cc1,inactive,
COP(=S)(OC)SCn1nnc2ccccc2c1=O,inactive,
CO/N=C(/C1=NOCCO1)c1ccccc1Oc1ncnc(Oc2ccccc2Cl)c1F,,3.03 µM (active)
CCN(CC)c1nc(C)cc(OP(=S)(OC)OC)n1,inactive,
CC(C)(C)C(=O)C(Oc1ccc(Cl)cc1)n1cncn1 (stereo not drawn),inactive,
O=C(Nc1ccccc1-c1ccc(Cl)cc1)c1cccnc1Cl,inactive,
Cc1c(COC(=O)[C@@H]2[C@H](/C=C(\Cl)C(F)(F)F)C2(C)C)cccc1-c1ccccc1,,3.2 µM (active)
CS(=O)(=O)c1ccc(C(=O)C2C(=O)CCCC2=O)c([N+](=O)[O-])c1,inactive,
CNC(=O)Oc1cccc2ccccc12,inactive,
N#CN=C1SCCN1Cc1ccc(Cl)nc1,inactive,
CCSC(=O)N1CCCCCC1,inactive,
C=C(C)CN(CC)c1c([N+](=O)[O-])cc(C(F)(F)F)cc1[N+](=O)[O-],,6.36 µM (active)
CCNC(=O)NC(=O)C(C#N)=NOC,inactive,
CS(=O)(=O)c1cc(C(F)(F)F)ccc1C(=O)c1cnoc1C1CC1,inactive,
CC1(C)C(C=C(Cl)Cl)C1C(=O)OC(C#N)c1cccc(Oc2ccccc2)c1 (stereo not drawn),inactive,
